Shown are actives, neighbours in structure and some others; about 12% of the full set was active somewhere.
BAZ2B inh: BAZ2B (human) inhibition; Q9UIF8; AlphaScreen BAZ2B-H3K14Ac peptide displacement; Potency, µM (doses to about 114 µM), without a hit: top-dose activity change, negative = inhibition, actives largely listed as inhibitors; actives 4.4% (n = 360,000); AID 504333; further: on the % scale 0 is the no-effect control and ±100 the full control effect; nearly all actives have a fitted effect of over 60% in size
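AlphaScreen displacement: compounds (up to 110uM) incubated 30 min at room temperature with a preformed 50 nM BAZ2B/50 nM biotinylated H3K14Ac peptide complex in PBS pH 7.4 with Tween-20. Donor and acceptor beads at 10 ug/mL final added, 20 min light-protected before reading.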
HP1b binding inh: inhibitors of HP1-beta chromodomain binding to methylated histone tails; Potency, µM (highest dose often 114 µM), for inactives: at the top dose activity change, negative = inhibition, actives largely listed as inhibitors; P83916; actives 0.56% (n = 390,000); AID 540317; AlphaScreen HP1-beta / biotin-H3K9me3 peptide binding; further: nearly all actives have a fitted effect of over 70% in size
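HP1-beta protein (50 nM final) preincubated 30 min at room temperature with biotinylated H3(1-18)K9me3 peptide (50 nM) in PBS pH 7.4, 0.01% Tween-20, then compound added for 30 min. AlphaScreen streptavidin donor/nickel chelate acceptor beads (10 ug/mL final), 30 min dark, luminescence read.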
G9a inh: G9a (human) methyltransferase inhibition | Q96KQ7 | G9a H3K9 monomethylation, AlphaScreen, 2 h | Potency, µM (series often up to 102 µM), inactives show at the top dose activity, negative = inhibition, most hits filed as inhibitors | actives 8.8% (n = 350,000) | AID 504332; further: on the % scale 0 is the no-effect control and ±100 the full control effect; nearly all actives have a fitted effect of over 75% in size
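Chemiluminescent proximity detection of H3K9 monomethylation, read after 10 min bead incubation in the dark. Reaction: 20 nM G9a, 500 nM biotin-H3K9 peptide, 20 uM SAM cofactor, 2 h, room temperature, following 15 min enzyme-compound preincubation.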
JMJD2A Tudor inh: inhibitors of human JMJD2A Tudor domain | O75164 | AlphaScreen JMJD2A-Tudor / H3K4me3 peptide binding | Potency, µM (highest dose often 114 µM), without a hit: top-dose activity change, negative = inhibition, hits mostly inhibitors | actives 4.4% (n = 390,000) | AID 504339; further: on the % scale 0 is the no-effect control and ±100 the full control effect; nearly all actives have a fitted effect of over 50% in size
Sfp inh: blocks B. subtilis Sfp PPTase activity | Biochemical Sfp PPTase activity, qHTS | Potency, µM, for inactives: largest response in the series, negative = inhibition, usual class: inhibitors | actives 3.5% (n = 310,000) | AID 1490;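 further: the enzyme is Sfp with the accession as filed and its product quenches rhodamine fluorescence; 0% = enzyme reaction without inhibitor and -100% = no enzyme wells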
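Reaction rates are the 30-min fluorescence difference (ex 525, em 598 nm) in wells containing 15 nM Sfp, 5 uM rhodamine-CoA and 12.5 uM BHQ-2-YbbR at pH 7.6 with 10 mM MgCl2.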
Starred values were filed as active, the others as inactive; u = inconclusive; x = no result given; [ ] = remark or other dose. The call rests on the fitted dose curve; in most records, active means well fitted curve in the direction sought with a large enough effect; inconclusive means small, poorly fitted or top-dose-only effect, or another doubt; inactive means no such curve, though single readings can be large; an effect the other way counts as inactive or inconclusive. Potency means the concentration at half of the fitted maximal effect.

SMILES	BAZ2B inh	HP1b binding inh	G9a inh	JMJD2A Tudor inh	Sfp inh
CCn1cc(CNC(=O)CC2C(=O)NCCN2CC(c2ccccc2)c2ccccc2)cn1 (centres undefined)	-5.1%	47.5%	x	-22.9%	-6.9%
Cc1ccc(S(=O)(=O)N2CCOCC2)cc1N/N=C(\C#N)c1nc2ccccc2[nH]1	-26.0%	-10.4%	35.5µM*	-30.6%	12.5%
O=C(NNC(=S)NC(=O)c1cccnc1)c1ccc(F)cc1	14.4%	-1.0%	x	-14.1%	-17.5%
O=C(CCl)Nc1cc2[nH]c(=O)[nH]c2cc1Br	-20.6%	26.8%	50.1µM*	-6.9%	-18.2%
N#CC1=C(N)N(c2ccccc2)C(c2cccc([N+](=O)[O-])c2)C1(C#N)C#N (centres undefined)	u	-15.6%	44.7µM*	u	-7.4%
CC(=O)NC(CC(=O)c1ccc([N+](=O)[O-])cc1)C(Cl)(Cl)Cl (centres undefined)	7.7%	26.0%	2.3%[59 µM]	-11.1%	u
CC1COCC(C)N1C1=C(Cl)C(=O)c2ccccc2C1=O (centres undefined)	x	12.6µM*	x	3.16µM*	x
O=C1c2ccccc2C(=O)N1c1nccs1	x	10.5%[57 µM]	x	-9.7%	x
CCOC(=O)c1cnc(SCC(=O)N2CCC(C(N)=O)CC2)nc1N	-28.1%	48.6%	50.1µM*	3.3%	-22.8%
CC1CCc2c(sc(NC(=O)c3ccc(Cl)cc3Cl)c2C#N)C1 (centres undefined)	4.0%	17.2%	21.5%[59 µM]	3.3%	x
O=C(N/N=C/c1ccco1)c1cnccn1	9.4%	11.3%	4.9%[59 µM]	u	-10.9%
CC(NC(=O)C1CCCC1)c1ccccc1 (centres undefined)	x	59.7%	x	3.0%	x
COc1ccc(C(CNC(=O)c2cc3c(s2)CCC(C)C3)N2CCOCC2)cc1 (centres undefined)	-6.5%	7.2%	13.8%[12.7 µM]	-19.8%	x
CC(C)C[C@@H]1NC(=O)[C@H](Cc2ccc(O)cc2)NC(=O)c2cc([N+](=O)[O-])cc(I)c2NCCC[C@@H](C(N)=O)NC1=O	u	21.9%	70.8µM*	-19.3%	-12.4%
CSc1nnc(-c2cccn(Cc3cccc(Cl)c3)c2=O)o1	-6.8%	50.3%	29.9%	2.1%	12.4%
O=c1c(-c2n[nH]c(=S)n2-c2ccccc2)cccn1Cc1cccc(Cl)c1	-17.2%	10.6%	3.55µM*	28.2µM*	12.8%
COc1ccccc1N(C(=O)c1ccncc1)c1nc(-c2ccc([N+](=O)[O-])cc2)cs1	u	u	10µM*	u	-17.2%
O=[N+]([O-])c1ccc(Nc2nc(Cl)nc(NCCO)n2)cc1	-15.4%	32.9%	-50.5%	-5.4%	6.8%
COc1ccc(NC(=O)CSc2nc3ccccc3n2CC(=O)Nc2cccc(C)c2C)cc1	-16.5%	12.2%	7.3%[12.7 µM]	-6.6%	x
CCN(C[C@H]1N[C@@](CC)(C(=O)OC)[C@H]2C(=O)N(C)C(=O)[C@@H]12)S(=O)(=O)c1ccc(OC)cc1	x	66.8%	x	u	x
O=C1C(Cl)=C(Nc2ccc3cn[nH]c3c2)C(=O)c2ccccc21	8.91µM*	15.8µM*	-151.8%[59 µM]	14.1µM*	8.91µM*
CCOC(=O)N1CCN(C(=O)C2CCN(S(=O)(=O)N3CCCC3)CC2)CC1	-6.8%	12.3%	9.1%[12.7 µM]	-1.1%	11.1%
O=C(c1cccs1)N1CC=C(c2ccccc2)CC1	60.1%	66.1%	90.5%[12.7 µM]	3.0%	x
Cc1nn(-c2ncc(C(F)(F)F)cc2Cl)c(=O)n1-c1c(F)cccc1F	-17.1%	28.9%	79.4µM*	-11.0%	16.3%
Cc1ccc(OCC(=O)Nc2ccc(S(=O)(=O)Nc3ccccn3)cc2)cc1C	-3.9%	25.7%	50.1µM*	-8.8%	-4.8%
SMILES	BAZ2B inh	HP1b binding inh	G9a inh	JMJD2A Tudor inh	Sfp inh
CCN=C1SC(CC(=O)Nc2ccccc2OCC)C(=O)N1CC (centres undefined)	1.3%	17.4%	1.4%[12.7 µM]	-14.1%	13.1%
Fc1ccc(NC(=S)NN=Cc2ccccc2Cl)cc1	x	27.4%	x	-25.2%	x
CC1=NN(c2ccccc2)C(=O)/C1=C\c1cn(C)c2ccccc12	3.55µM*	15.8µM*	11.2µM*	8.91µM*	-10.3%
Cc1cccc(-n2cc(C(=O)O)c(=O)cc2C)c1	-38.3%	-4.3%	22.4µM*	44.7µM*	18.7%
CC(=O)N1CCN(C(=S)c2ccc([N+](=O)[O-])cc2)CC1	-1.9%	-6.0%	22.4µM*	u	-10.3%
CCCC(=O)N(Cc1cc(=O)[nH]c2ccccc12)c1ccccc1C	0.3%	1.5%	35.5µM*	u	-13.3%
CCOc1cc2c(cc1OCC)CN(CC(=O)Nc1ccccc1C(=O)NC1CC1)CC2	3.5%	36.5%	23.1%[59 µM]	-17.4%	x
O=C(Nc1ccc2oc(-c3cccnc3)nc2c1)c1ccc(Br)cc1	0.4%	52.8%	-4.2%[59 µM]	-19.0%	x
COc1ccc(-c2sc(Nc3ccccc3)n[n+]2-c2ccccc2)cc1Br	50.1µM*	2.1%	-47.8%[12.7 µM]	79.4µM*	x
Cc1ccc2nc3c(cc(C(=O)NCC4CCCO4)c(=N)n3CCCOC(C)C)c(=O)n2c1 (centres undefined)	-0.5%	-11.3%	56.2µM*	u	15.9%
O=c1cc(CSc2n[nH]c(-c3ccncc3)n2)nc2sccn12	u	18.9%	u	-28.0%	-6.5%
Cc1cc(Cl)c(OCCCCNC(C)(C)C)c(Br)c1	u	x	8.91µM*	x	-21.2%
CCCC(c1nnnn1C(C)(C)CC)N1CCN(C2CCCC2)CC1 (centres undefined)	u	25.8%	89.1µM*	-4.1%[11.4 µM]	6.3%
CN1C(=O)Cc2cc(S(=O)(=O)Nc3ccc(N4CCOCC4)cc3)ccc21	-19.8%	7.5%	79.4µM*	-15.8%	2.3%
S=c1[nH]nc(-c2ccc3ccccc3n2)n1-c1ccc(Cl)cc1	4.0%	12.6%	u	u	15.5%
NC(=O)c1cccc([N+](=O)[O-])c1	-1.9%	28.9%	-0.4%[0.501 µM]	-11.7%	x
O=C(CN1C(=O)NC2(CCCCC2)C1=O)Nc1nc2c(F)cc(F)cc2s1	4.5%	22.4%	50.1µM*	-20.0%	x
Cc1ccccc1NC(=O)c1c(C)[nH]c(=S)c(C#N)c1-c1ccco1	3.6%	5.9%	1.26µM*	-17.8%	56.2µM*
C/C(=N\O)c1noc(C)c1C(=O)Nc1nccs1	-23.7%	30.4%	26.9%	-8.3%	17.5%
CCOc1cc(C2C(C(=O)OC)=C(C)NC3=C2C(=O)c2ccccc23)cc(Cl)c1O (centres undefined)	u	-12.5%	u	-23.5%	x
CCc1ccc(NC(=O)c2cnn3c(C)cc(C)nc23)cc1	x	x	x	-9.2%	x
COc1ccc(CNC(=O)CC(NC(N)=O)c2ccccc2Cl)cc1OC (centres undefined)	12.7%	21.1%	9.8%	-4.2%	6.4%
CCS(=O)(=O)C1=NN2C(=N)/C(=C\c3ccc(OS(=O)(=O)c4ccccc4)cc3)C(=O)N=C2S1	50.1µM*	4.5%	39.8µM*	u	u
Cc1oc(-c2ccc3c(c2)OCCO3)cc1C(=O)O	-2.5%	16.0%	16.2%[59 µM]	-15.3%	u
CCN(CC)C(=O)C1=C(C)NC(=S)NC1c1cccs1 (centres undefined)	-4.9%	13.4%	u	-15.9%	-0.1%
COc1ccc(Cn2c(CCC(=O)Nc3ccccc3OC)nc3cccnc32)cc1	-10.7%	5.9%	-27.5%	-15.2%	7.4%
O=C(N/C=C\c1ccccc1)NCc1ccc(Cl)cc1Cl	-0.9%	-12.5%	25.1µM*	-12.6%[57.1 µM]	12.1%
CCOc1ccc(NC(=O)c2c[nH]n3c(=O)cc(C4CCN(C(=O)OC(C)(C)C)CC4)nc23)cc1	-8.7%	14.2%	11.2µM*	-22.8%	0.9%

Source: PubChem
